Sampled rows, rich in hits. Any-hit rate of the full collection: about 3.4%.
TEAD-YAP block – TEAD-YAP interaction inhibition, primary screen, TEAD-YAP interaction inhibitor project, luminescence, HEK-TIYL cells; inhibition, % at 9.12 µM; hit rate 1.4% among 640,000; TEAD-Gal4/YAP UAS-luciferase luminescence; in the data active = inhibition above about 32%
MITF primary – MITF inhibitors, primary screen, biochemical, AlphaScreen, human; AID 1259374, 2018; AlphaScreen MITF homodimerization, bead proximity signal; inhibition, % at 2.6 µM; hit rate 0.91% among 650,000; in the data active = inhibition above about 50%
FBW7 act – FBW7 E3 ligase activators, primary screen, biochemical, AlphaScreen, human; hit rate 0.13% among 650,000; AlphaScreen FBW7–phospho-cyclin E peptide binding, activator screen; normalized activity (activation), % at 26.1 µM; in the data active = normalized activity above about 1.9%;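 also: purified mutant Fbw7 with reduced substrate affinity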
GPR151 ag – activators of human GPR151, primary screen, cell-based, PathHunter beta-arrestin, luminescence. G-protein coupled receptor 151 (Homo sapiens), Q8TDV0. PathHunter beta-arrestin GPR151 cells. activation, % at 11.2 µM. hit rate 1% among 650,000. AID 1508602, 2020; in the data active = activation above about 4.9%
Target sequence (Q8TDV0 whole entry, looked up): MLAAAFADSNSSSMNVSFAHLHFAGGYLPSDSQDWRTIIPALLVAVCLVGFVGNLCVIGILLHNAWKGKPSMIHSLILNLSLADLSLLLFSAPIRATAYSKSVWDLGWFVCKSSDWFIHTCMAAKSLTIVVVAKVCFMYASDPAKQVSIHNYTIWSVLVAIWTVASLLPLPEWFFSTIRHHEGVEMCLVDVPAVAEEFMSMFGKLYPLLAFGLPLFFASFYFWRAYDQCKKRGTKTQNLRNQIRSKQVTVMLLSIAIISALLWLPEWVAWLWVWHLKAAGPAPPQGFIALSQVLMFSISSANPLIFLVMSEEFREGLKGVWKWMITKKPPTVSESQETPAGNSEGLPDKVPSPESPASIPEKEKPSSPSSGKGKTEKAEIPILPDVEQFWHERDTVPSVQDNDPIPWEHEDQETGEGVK
MITF inh conf – MITF inhibitors, retest of hits, confirmation, biochemical, AlphaScreen, triplicate; shares compounds with MITF primary; AlphaScreen MITF homodimerization, biotin/His-MITF beads; inhibition, % at 2.6 µM; hit rate 16% among 4,700;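 active = inhibition above a cutoff derived from the DMSO control wells, cut at about 28% in these data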;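 also: inhibitors lower the bead chemiluminescence by keeping MITF from dimerizing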
AlphaScreen DR – AlphaScreen optical interference compounds, dose response, counter-screen, biochemical, HTS. IC50, µM. AlphaScreen optical interference counterscreen, cell-free. shares compounds with MITF primary. hit rate 6% among 480. AID 1259373, 2018; call rule not given here
AlphaScreen intf2 – AlphaScreen optical interference compounds, counter-screen for MITF inhibitor project, biochemical, triplicate; shares compounds with MITF primary; LysRS AlphaScreen counterscreen, signal interference; inhibition, % at 2.6 µM; hit rate 7.6% among 4,700; AID 1259376, 2018;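 active = inhibition above a cutoff derived from the DMSO control wells, cut at about 30% in these data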
Of the large screens only hits and unclear results are named; the others gave an inactive call (follow-up assays come after a bar, where shown); ! = a repeat was not active.

COc1ccc(OC)c(CN2CCN(C(=O)c3cc(OC)c(OC)c(OC)c3)CC2)c1	none
O=C(Nc1c[nH]c2ccccc12)N1CCN(c2ccc(F)cc2)CC1	none
N#CC(C#N)=Cc1cccn1-c1ccc(C(=O)O)cc1	MITF primary 63 | MITF inh conf 61 | AlphaScreen DR inactive | AlphaScreen intf2 inactive
CCc1cc2c(cc3c(=O)n(CC(=O)N(CC)Cc4ccccc4)ncn32)s1	MITF primary 71.2 | MITF inh conf inactive | AlphaScreen intf2 inactive
O=C1c2cccc3cccc(c23)C(=O)N1CCN1CCN(CCc2ccccc2)CC1	none
CCn1c2ccccc2c2cc(CN3CCN(Cc4ccccc4F)CC3)ccc21	MITF primary 82.0 | MITF inh conf inactive | AlphaScreen intf2 inactive
Cc1noc(C2CN(C(=O)c3ccc(-n4cccc4)cc3)C2)n1	MITF primary 55.4 | MITF inh conf 52.5 | AlphaScreen DR inactive | AlphaScreen intf2 inactive
O=C1C(c2ccc(F)cc2)N(CCC2=CCCCC2)C(=O)CN1C1CCCC1 (stereo unspecified)	none
NC(=O)C1CCN(C(=O)Cc2ccc(Cl)cc2Cl)CC1	none
c1ccc(CNc2nc(-c3ccccn3)nnc2-c2ccccc2)cc1	MITF primary 105.6 | MITF inh conf 100.5 | AlphaScreen intf2 100.3
O=C(NNC(=O)c1cc(-c2ccco2)nc2ccccc12)NC1CCCCC1	MITF primary 87 | MITF inh conf 91 | AlphaScreen DR inactive | AlphaScreen intf2 inactive
COc1ccc2oc(C(=O)c3ccc(Cl)cc3)c(N)c2c1	none
Cc1cccc(N2C(=O)/C(=C/c3ccc(-c4ccc(Br)cc4)o3)C=C2c2ccccc2)c1	none
CC(C)(C)c1ccc(SCCc2ccccn2)cc1	MITF primary 63 | MITF inh conf inactive | AlphaScreen intf2 inactive
O=c1c2cc(Cl)ccc2nc2ccc(N3CCCC3)nn12	none
O=C(/C=C/c1cccs1)N1CCC(Cn2cnc3ccccc32)CC1	MITF primary 65 | MITF inh conf inactive | AlphaScreen intf2 inactive
Cc1cccc(N2C(=O)CC(Nc3ccc(F)cc3)C2=O)c1 (stereo unspecified)	none
COc1ccc(C(=O)CSc2nnc(-c3ccc4c(c3)OCO4)o2)cc1OC	MITF primary 86 | MITF inh conf inactive | AlphaScreen intf2 inactive
COC(=O)N/N=C/c1ccc(Br)s1	none
COc1ccccc1/C=N/NC(=O)NC12CC3CC(CC(C3)C1)C2	none
Cc1ccc(CN2CCCC(C(=O)N3CCCCCC3)C2)cc1 (stereo unspecified)	MITF primary 64 | MITF inh conf inactive | AlphaScreen intf2 inactive
COc1ccccc1COCC(O)CNCC12CC3CC(CC(C3)C1)C2 (stereo unspecified)	MITF primary 63.8 | MITF inh conf inactive | AlphaScreen intf2 inactive
O=C(CNCCc1ccc2c(c1)OCCO2)N1CCc2ccccc21	MITF primary 50.7 | MITF inh conf inactive | AlphaScreen intf2 inactive
COc1ccc(CCN2CCc3nc4ccncc4cc3C2)cc1	MITF primary 51.1 | MITF inh conf inactive | AlphaScreen intf2 34.0
CCN(CC)CCCNC(=O)c1[nH]c(C)c(C(=O)NC2CCCCC2)c1C	MITF primary 90 | MITF inh conf inactive | AlphaScreen intf2 inactive
Cc1ccc(N(CCCCN2C(=O)c3ccccc3C2=O)C(=O)c2ccc([N+](=O)[O-])cc2)cc1	MITF primary 63.9 | MITF inh conf inactive | AlphaScreen intf2 inactive
Cc1cccc(N2C(=O)C3C(C2=O)C2C=CC3C23CC3)c1C (stereo unspecified)	none
CCOC(=O)C1=C(c2ccccc2)NC(=S)NC1c1ccc(C#N)cc1 (stereo unspecified)	none
Cc1sc2ncn(CC(=O)NCC(=O)Nc3ccc4c(c3)OCO4)c(=O)c2c1C	MITF primary 55 | MITF inh conf inactive | AlphaScreen intf2 inactive
CS(=O)(=O)N(CC(=O)Nc1c(F)cccc1F)c1ccc(Oc2ccccc2)cc1	MITF primary 60 | MITF inh conf inactive | AlphaScreen intf2 inactive
Cc1nc(Cl)c(C(=O)NCc2ccccc2)c(C)c1Cl	none
NC(=O)c1ccc(-c2cccs2)s1	MITF primary 59.3 | MITF inh conf 38.7 | AlphaScreen DR inactive | AlphaScreen intf2 inactive
CC(C)(C)c1nnc(N/N=C/c2ccc(O)cc2)[nH]c1=O	none
CCOc1ccc(C(=O)NCC2(c3cccs3)CC2)cc1	MITF primary 51.8 | MITF inh conf inactive | AlphaScreen intf2 inactive
CCOc1ccccc1CN1CCN(Cc2cc(F)cc(F)c2)CC1CCO (stereo unspecified)	none
COc1ccccc1CN1CCN(Cc2ccco2)CC1	MITF primary 77 | MITF inh conf inactive | AlphaScreen intf2 inactive
COc1cccc(C2C(C#N)=C(N)OC3=C2C(=O)CC(c2ccccc2)C3)c1OC (stereo unspecified)	none
COc1cc(CN2CCN(Cc3ccc(OC)c(OC)c3OC)CC2)cc(OC)c1	MITF primary 70 | MITF inh conf inactive | AlphaScreen intf2 inactive
O=S(=O)(c1ccc2c(c1)CCCC2)N1CCN(c2cc(N3CCCC3)ncn2)CC1	none
Cc1cc(Nc2ccc(N3CCOCC3)cc2)nc(Nc2ccc(C(F)(F)F)cc2)n1	none
COc1ccc(NC(=O)c2c(C)nc3ccc(C)cn23)cc1OC	none
Cc1c(C(=O)NCc2ccccn2)sc2ncn(Cc3cccc(F)c3)c(=O)c12	none
CCN(CC(=O)Nc1ccc(NC(C)=O)cc1)CC(=O)Nc1ccc(Cl)c(Cl)c1	MITF primary 93.5 | MITF inh conf inactive | AlphaScreen intf2 inactive
COc1cc(OC)cc(C(=O)NCC(=O)OCC(=O)NCC(F)(F)F)c1	none
COc1cc(/C=C2\C(=O)ON=C2c2ccccc2)ccc1OCc1ccc(Cl)cc1	none
CCOc1c(Br)cc(C(=O)NN)cc1OC	TEAD-YAP block 52
CC[C@H](C)[C@@H]1NC(=O)[C@H]2CN(C(=O)NCc3ccccc3)CCN2C1=O	MITF primary 74.3 | MITF inh conf 66.3 | AlphaScreen DR inactive | AlphaScreen intf2 inactive
CC(=O)N/N=C/c1c(C)[nH]n(-c2ccccc2)c1=O	none
CC(=O)Nc1ccc(Nc2nc(-c3ccc(C(N)=O)cc3)nc3c2ncn3C(C)C)cc1	none
Cc1ccc(C(=O)N/C(=C/c2ccc(-c3ccc(Cl)cc3)o2)C(=O)NCc2ccccc2)cc1	none
O=C(C1CCC(Nc2nccc(-c3ccc4nc(C5CC5)[nH]c(=O)c4c3)n2)CC1)N1CCCC1 (stereo unspecified)	MITF primary 59!, FBW7 act 2.6! | MITF inh conf 63 | AlphaScreen DR inactive | AlphaScreen intf2 inactive
S=c1[nH]nc(-c2ccc(Cl)cc2)n1-c1ccccc1	none
CCc1ccc(OCC(O)Cn2c(C3CC(=O)N(c4ccccc4F)C3)nc3ccccc32)cc1 (stereo unspecified)	none
COc1ccc(OC)c(CN2CCN(C(=O)CCC3CCCC3)CC2)c1	MITF primary 52.2 | MITF inh conf inactive | AlphaScreen intf2 inactive

From PubChem BioAssay
